Pf growth 48h – Primary qHTS for delayed death inhibitors of the malarial parasite plastid, 48 hour incubation; P. falciparum luciferase growth in erythrocytes, 48 h; Potency, µM (top dose mostly 28.7 µM), for the others: top-dose activity change, negative = inhibition, most hits filed as inhibitors; 310,000 compounds, 5.9% hits; AID 504832, 2011; note: potency is the fitted concentration of half-maximal effect; % is set by controls: 0 for no effect and ±100 for the full control effect
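Erythrocytes infected with P. falciparum carrying an integrated firefly luciferase reporter (2% hematocrit, 0.1% parasitemia final) were exposed to compounds in RPMI 1640 with 0.5% Albumax at 37 C, 5% CO2. Growth inhibition was scored as reduced luminescence.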
Shiga toxin inh – A qHTS for Small Molecule Inhibitors of Shiga Toxin | Vero cells, Shiga toxin protein synthesis inhibition reporter | inhibition, % at 38.7 µM | 290,000 compounds, 9.2% hits | AID 2315, 2010; in the data active = inhibition mostly above about 28%, no sharp cut-off; inactive = mostly below about 43%; note: 0% is about no effect
Cycloheximide cs – Cycloheximide Counterscreen for Small Molecule Inhibitors of Shiga Toxin; cell reporter, cycloheximide protein synthesis inhibition counterscreen; 300,000 compounds, 12% hits; AID 2314, 2010; max response, %; in the data active = max response mostly above about 13%, no sharp cut-off; inactive = mostly below about 14%; note: read at 38.3 µM for the half of the compounds with a filed dose; 0% is about no effect
Giardia FBPA inh – qHTS Assay for Inhibitors of Fructose-1,6-bisphosphate Aldolase from Giardia Lamblia. A8B2U2. purified Giardia FBPA. Potency, µM (series often up to 59.6 µM), without a hit: at the highest dose activity, negative = inhibition, actives largely listed as inhibitors. 290,000 compounds, 0.71% hits. AID 2451, 2010; note: potency is the fitted concentration of half-maximal effect; % is set by controls: 0 for no effect and ±100 for the full control effect; nearly all actives have a fitted effect of over 55% in size
Target sequence (A8B2U2 whole entry, looked up): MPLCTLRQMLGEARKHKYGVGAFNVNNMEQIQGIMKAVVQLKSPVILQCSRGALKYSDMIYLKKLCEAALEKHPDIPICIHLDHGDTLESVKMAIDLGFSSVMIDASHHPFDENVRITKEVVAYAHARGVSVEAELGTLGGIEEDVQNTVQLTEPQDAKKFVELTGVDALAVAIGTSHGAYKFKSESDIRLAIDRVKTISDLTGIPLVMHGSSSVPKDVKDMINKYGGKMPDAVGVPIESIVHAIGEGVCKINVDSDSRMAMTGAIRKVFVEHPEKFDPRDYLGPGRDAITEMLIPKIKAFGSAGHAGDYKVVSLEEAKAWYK
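40 nM FBPA preincubated 10 min at RT with compound (up to 57.5 uM final), then substrate plus GAPDH/TPI/NAD/arsenate coupling and diaphorase/resazurin added. Fluorescence read after 20 min at RT, 525/598 nm.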
NS1 function inh – qHTS Assay for Inhibitors of Influenza NS1 Protein Function; Potency, µM (top dose mostly 46.1 µM), without a hit: at the highest dose activity, positive = more growth; 270,000 compounds, 0.4% hits; calls by dose curve; note: potency is the fitted concentration of half-maximal effect; actives are rising curves; nearly all actives have a fitted effect of over 50% in size
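A cell-based growth assay was used: compounds that relieve NS1-induced slow growth of budding yeast raise OD600. Assay medium was yeast nitrogen base with ammonium sulphate and -URA supplement, pH 6.0, with 2% galactose.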
Pf growth 96h – Primary qHTS for delayed death inhibitors of the malarial parasite plastid, 96 hour incubation; 320,000 compounds, 6.9% hits; Potency, µM (doses to about 28.7 µM), inactives show at the highest dose activity change, negative = inhibition, actives largely listed as inhibitors; P. falciparum luciferase reporter growth, 96 h; note: potency is the fitted concentration of half-maximal effect; % is set by controls: 0 for no effect and ±100 for the full control effect
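P. falciparum expressing integrated firefly luciferase grown in erythrocytes (2% hematocrit, 0.05% parasitemia final) with compounds for 96 hours at 37 C, 5% CO2. Growth inhibition read as loss of luminescence after adding luciferase detection reagent.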
Starred values were filed as active, the others as inactive; u = inconclusive; x = no result given; + = active, no number; [ ] = dose if it differs, or a comment. The list is not random: actives were taken first. Their share in the collection is about 21%. Unless noted, calls come from the whole dose curve; as a rule, active = well fitted curve in the direction sought with a large enough effect; inconclusive = small, poorly fitted or top-dose-only effect, or another doubt; inactive = no such curve, though single readings can be large; an effect the other way counts as inactive or inconclusive.

SMILES | Pf growth 48h | Shiga toxin inh | Cycloheximide cs | Giardia FBPA inh | NS1 function inh | Pf growth 96h
COc1ccc2c(c1)C1=NN(/C(C)=C/C(C)=O)C(c3ccc(F)cc3)C1CC2 (stereo not given) | 0.0% | 94.5* | 30.9* | -25.3% | -7.8% | 34.2%
O=C(Nc1nc(=O)[nH]s1)c1ccccc1 | 16.9% | 1.9 | 7.4 | -0.5% | x | -20.1%
CC1CC(=O)Nc2ccccc2N1C(=O)COc1cc(Cl)ccc1Cl (stereo not given) | -14.3% | x | x | x | x | -25.1%
Cc1ccc(N(CC(=O)N2CCc3ccccc32)C2=NC(=O)CS2)cc1 | x | -18.4 | -4.9 | 8.8% | -4.9% | 9.28µM*
COC(=O)C1=C(C)[C@H](O)[C@@H](C)[C@](C)(c2cc(OC)c(C)c(OC)c2COc2ccccc2)O1 | x | x | x | -1.3% | x | x
COc1cc(C(=O)NC(=S)Nc2ccc(Cc3ccncc3)cc2)cc(OC)c1OC | 10.4µM* | -10.1 | -3.3 | -19.2% | 6.6% | 40.3%
Cc1nn(C(C)C(=O)O)c(=O)c2ccccc12 (stereo not given) | 28.8% | -7.3 | 5.7 | 1.0% | -2.3% | 9.28µM*
FC(F)(F)c1cccc(N2Cc3ccccc3C2)c1 | 13.1µM* | 36.8* | 19.8* | -6.7% | -12.8% | 45.8%
CN(C)CCCNc1nc(-c2ccccc2)nc2ccccc12 | u | 7.4 | 0.4 | -19.7% | 3.5% | u
COc1ccc(F)cc1S(=O)(=O)NCCCn1ccnc1 | 6.4% | -6.4 | -0.6 | -10.1% | 4.4% | 6.0%
c1ccc(CSc2nc3ncncc3[nH]2)cc1 | -4.0% | 39.9 | 3.4 | -17.4% | -1.3% | -22.7%
Cc1cccc(NC(=O)CC(=O)Nc2cccc(C)c2)c1 | x | -3.3 | -1.5 | 13.7% | -8.2% | 7.3%
COC(=O)COc1ccc2cc(-c3ccc(OC)cc3)c(=O)oc2c1 | 101.6% | -6.0 | 1.8 | 7.2% | 1.0% | 93.7%
O=C(O)/C=C/C(=O)Nc1ccc2nccnc2c1 | 2.0% | 46.5 | 23.4* | -23.1% | -4.7% | -9.2%
O=C(Nc1nc(-c2cc(F)ccc2F)cs1)c1ccccn1 | 8.2% | 42.2* | 15.3* | -0.1% | x | u
COc1ccccc1-n1c(CNC(=O)c2ccc(S(=O)(=O)N3CCCCC3)cc2)n[nH]c1=S | -3.0% | -13.7 | -0.9 | x | 3.4% | 2.0%
O=C(Nc1ccccc1)N1CCc2ccccc2C1 | 216.3% | + | 59.6* | u | -7.6% | 58.0%
C#CCSc1nnnn1-c1cccc(Cl)c1 | 35.6% | -9.1 | -1.2 | 3.2% | -5.5% | -1.4%
CCCCCCOC(=O)c1ccc(N)cc1 | 309.7% | 69.3* | 42.2* | -3.7% | -43.1% | 358.4%
O=C(CSc1nnc(-c2ccccc2)c(-c2ccccc2)n1)Nc1ccc(Br)cn1 | u | 23.7 | -0.3 | 0.9% | -2.8% | u
Cc1cccc(C(=O)c2ccccc2C(=O)O)c1 | -0.1% | -8.3 | -2.2 | 2.4% | -0.4% | 29.0%
CCCC(=O)Nc1nc2ccc3nc(C)sc3c2s1 | u | 94.6* | 40.0* | 1.0% | -5.5% | x
COCC(=O)Nc1nc(-c2ccccc2)ns1 | 109.5% | 41.0 | 34.7* | -1.7% | -6.7% | x
COc1ccc(N2CCN(S(=O)(=O)c3cn(C)cn3)CC2)cc1 | 24.5% | 9.3 | -2.8 | 9.5% | 0.2% | 3.1%
CCOC(=O)CNS(=O)(=O)c1cc(-c2nnc(Nc3ccc4c(c3)OCO4)c3ccccc23)ccc1C | 2.33µM* | -5.3 | 1.4 | -5.5% | u | u
SMILES | Pf growth 48h | Shiga toxin inh | Cycloheximide cs | Giardia FBPA inh | NS1 function inh | Pf growth 96h
Cc1ccc(NC(=O)C(=O)c2c(-c3ccccc3)cc3ccccn23)cc1S(=O)(=O)N1CCOCC1 | 9.28µM* | 14.2 | -3.7 | -2.7% | u | x
CSc1cccc(NC(=O)CC2Oc3ccccc3NC2=O)c1 (stereo not given) | 17.0% | -4.8 | -2.3 | 2.1% | 4.3% | 24.0%
CCOC(=O)c1cn(-c2ccccc2)nc1-c1cccnc1 | 83.4% | 50.2* | 36.6* | -0.9% | -20.6% | u
CCC(C)NS(=O)(=O)c1ccc(OCC(=O)NCc2ccc(OC)cc2)cc1 (stereo not given) | u | -8.5 | -1.6 | 4.6% | 2.8% | 69.3%[5.75 µM]
COc1ccc(-c2nc(-c3ccccc3)c(Nc3c(C)cccc3C)o2)cc1 | x | x | x | -5.5% | x | x
COc1cnc(-c2ccccn2)nc1Sc1ccc(F)cc1 | 4.65µM* | 8.3 | -1.7 | -20.5% | x | 1.65µM*
COCCCn1c(SCC(=O)Nc2ccc(C(C)=O)cc2)nc2ccccc2c1=O | u | 79.8* | 44.6* | -14.6% | -10.8% | -5.0%
CC1Cc2cc(S(=O)(=O)N3CCC(C(=O)N4CCN(c5ccccc5F)CC4)CC3)ccc2N1C(=O)C1CC1 (stereo not given) | u | -2.0 | -1.6 | x | 8.2% | 6.7%
COc1ccc(F)cc1CN1CCN(C(=O)CCC(=O)Nc2nnc(C(C)C)s2)CC1 | -13.0% | 18.5 | -3.1 | 8.2% | -4.9% | u
O=C(CSc1nc2ccccc2s1)NC1CCCC1 | 14.7% | 32.2 | 6.8 | -0.7% | -5.4% | 4.1%
Cc1ccc2nc(-c3ccc(-c4ccccn4)s3)cn2c1 | 78.5% | 68.6* | 44.7* | u | -63.9% | 177.1%
C/C(=N\NC(=O)CN(c1ccccc1)S(C)(=O)=O)c1ccccc1O | 11.7µM* | -6.7 | -3.0 | 14.4% | x | u
C[N+]1(C)CCc2cc3c(cc2[C@@H]1[C@@H]1C(=O)Oc2c1ccc1c2OCO1)OCO3 | x | x | x | 2.3% | x | x
COc1ccc(C)cc1NC(=O)CNc1ccccc1CN(C)C1CCCCC1 | 14.7µM* | -10.4 | -1.2 | 1.0% | x | 4.65µM*
CC(C)c1nnc(NC(=O)CCc2ccccc2)s1 | 22.1% | 27.6 | 18.9* | 6.6% | 1.6% | 0.0%
CS(=O)(=O)c1ccc2nc(NC(=O)Nc3ccc(Cl)c(Cl)c3)sc2c1 | -22.4% | 12.0 | -2.1 | -3.7% | u | 47.2%
CCOC(=O)c1nc(NCc2ccccc2)c2ccccc2n1 | -0.2% | 116.5* | 40.2* | 7.7% | x | -3.7%
CCc1cccc(NC(=O)c2sc3nc4n(c(=O)c3c2C)CCC4)c1 | 41.8% | 73.5* | 28.2* | x | -5.0% | u
CCOC(=O)c1ccc(N2Cc3ccccc3C2=N)cc1 | x | 125.6* | 33.7* | -2.9% | -5.7% | 69.2%
CN(Cc1ccon1)C(=O)CCc1nnc(CCCCc2ccccc2)o1 | 10.8% | -9.9 | -0.5 | -0.8% | -6.3% | u
C/C(=N/Nc1ccc([N+](=O)[O-])cc1)c1ccc(C)cc1C | 48.1% | 93.8* | 42.1* | -8.0% | x | -9.9%
CC1C(=O)CCN(C(C)(C)C)C1C (stereo not given) | u | -0.7 | -2.9 | 1.1% | -2.6% | 8.28µM*
Cc1nn(CC(=O)N2CCN(c3cccc(C(F)(F)F)c3)CC2)c(=O)c2cccn12 | 28.5% | 1.3 | 5.8 | 2.2% | 7.9% | 0.2%
